Laboratory results reported in PubChem BioAssay AID1159580 (chemical genetic matrix, 2015).
Several values for one entry are separate records, joined by “and”; a condition that tells them apart may be missing. Equal values may be shown once. The whole screen tested about 5,500 compounds, of which about 2,000 (36%) were called active. Roughly 18% stayed inconclusive and do not appear here. No stated cut-off is given here; in the data, active means normalized growth mostly below about 0.91 (no sharp cut-off); inconclusive means no clear call, values can overlap the other calls; inactive means mostly above about 0.92. The list shows a part of the results.

Test: chemical genetic growth profiling, strain panel (AID 1159580);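 further: tested at 20 µM; growth read once vehicle control cultures reached saturation at 30 °C; 1 = growth at the plate median or of vehicle wells; lower values mean less growth of the strain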
Conditions: growth OD

Measured: normalized growth

CN1CCN2c3ccccc3Cc3ccccc3C2C1 (stereo unspecified)
inactive: S. cerevisiae deletion strains, locus YJR075W, strain HOC1, active compounds read low 1 and 0.97 | S. cerevisiae deletion strains, locus YKL009W, strain mrt4, active compounds read low 0.999 | S. cerevisiae deletion strains, locus YKL068W, active compounds read low 0.991 | S. cerevisiae deletion strains, locus YKL085W, strain MDH1 (second series), active compounds read low 0.987 | S. cerevisiae deletion strains, locus YKL085W, strain MDH1, active compounds read low 0.987 | S. cerevisiae deletion strains, locus YKL160W, strain elf1, active compounds read low 0.989 | S. cerevisiae deletion strains, locus YKL190W, strain CNB1, active compounds read low 1.02 | S. cerevisiae deletion strains, locus YKR001C, strain vps1, active compounds read low 0.976 | S. cerevisiae deletion strains, locus YKR026C, strain gcn3, active compounds read low 1 | S. cerevisiae deletion strains, locus YKR091W, strain srl3, active compounds read low 1.01 | S. cerevisiae deletion strains, locus YLL001W, strain dnm1, active compounds read low 0.982 | S. cerevisiae deletion strains, locus YLL026W, active compounds read low 0.997 | S. cerevisiae deletion strains, locus YLL041C, strain sdh2, active compounds read low 1 | S. cerevisiae deletion strains, locus YLR027C, strain aat2, active compounds read low 1 | S. cerevisiae deletion strains, locus YLR039C, strain RIC1, active compounds read low 1.03 | S. cerevisiae deletion strains, locus YLR058C, strain SHM2, active compounds read low 1.01 | S. cerevisiae deletion strains, locus YLR102C, strain apc9, active compounds read low 0.994 | S. cerevisiae deletion strains, locus YLR113W, strain HOG1, active compounds read low 0.996 | S. cerevisiae deletion strains, locus YLR221C, strain rsa3, active compounds read low 0.993 | S. cerevisiae deletion strains, locus YLR258W, strain gsy2, active compounds read low 0.987 | S. cerevisiae deletion strains, locus YLR262C, strain YPT6 (second series), active compounds read low 0.991 | S. cerevisiae deletion strains, locus YLR262C, strain YPT6, active compounds read low 1.05 | S. cerevisiae deletion strains, locus YLR268W, strain sec22, active compounds read low 0.974 | S. cerevisiae deletion strains, locus YLR320W, strain mms22, active compounds read low 0.985 | S. cerevisiae deletion strains, locus YLR330W, strain CHS5, active compounds read low 1.01 | S. cerevisiae deletion strains, locus YLR342W, strain FKS1 (second series), active compounds read low 0.985 | S. cerevisiae deletion strains, locus YLR342W, strain FKS1, active compounds read low 0.999 | S. cerevisiae deletion strains, locus YLR357W, strain rsc2, active compounds read low 1.01 | S. cerevisiae deletion strains, locus YLR370C, strain arc18, active compounds read low 1 | S. cerevisiae deletion strains, locus YLR371W, strain rom2, active compounds read low 1 | S. cerevisiae deletion strains, locus YLR384C, strain iki3, active compounds read low 1 | S. cerevisiae deletion strains, locus YLR418C, strain cdc73, active compounds read low 0.989 | S. cerevisiae deletion strains, locus YML016C, strain PPZ1, active compounds read low 1.01 | S. cerevisiae deletion strains, locus YML032C, strain rad52, active compounds read low 1 | S. cerevisiae deletion strains, locus YML120C, strain ndi1, active compounds read low 1 | S. cerevisiae deletion strains, locus YML124C, strain tub3, active compounds read low 0.994 | S. cerevisiae deletion strains, locus YMR058W, strain fet3, active compounds read low 1.01 | S. cerevisiae deletion strains, locus YMR078C, strain ctf18, active compounds read low 0.987 | S. cerevisiae deletion strains, locus YMR125W, strain sto1, active compounds read low 1 | S. cerevisiae deletion strains, locus YMR129W, active compounds read low 0.981 | S. cerevisiae deletion strains, locus YMR205C, strain PFK2, active compounds read low 0.982 | S. cerevisiae deletion strains, locus YMR223W, strain ubp8, active compounds read low 0.986 | S. cerevisiae deletion strains, locus YMR231W, strain pep5, active compounds read low 1 | S. cerevisiae deletion strains, locus YMR263W, strain SAP30, active compounds read low 1.01 and 0.995 | S. cerevisiae deletion strains, locus YMR307W, strain GAS1, active compounds read low 1.04 | S. cerevisiae deletion strains, locus YNL067W, strain RPL9B, active compounds read low 1.02 | S. cerevisiae deletion strains, locus YNL071W, strain lat1, active compounds read low 0.998 | S. cerevisiae deletion strains, locus YNL128W, strain TEP1, active compounds read low 1.02 | S. cerevisiae deletion strains, locus YNL153C, strain GIM3, active compounds read low 1.02 and 0.974 | S. cerevisiae deletion strains, locus YNL175C, strain NOP13, active compounds read low 1.02 | S. cerevisiae deletion strains, locus YNL183C, strain NPR1, active compounds read low 0.919 | S. cerevisiae deletion strains, locus YNL197C, strain WHI3, active compounds read low 1.02 | S. cerevisiae deletion strains, locus YNL209W, strain ssb2, active compounds read low 0.997 | S. cerevisiae deletion strains, locus YNL224C, strain SQS1, active compounds read low 1.02 | S. cerevisiae deletion strains, locus YNL233W, strain BNI4, active compounds read low 1.02 | S. cerevisiae deletion strains, locus YNL248C, strain rpa49, active compounds read low 0.994 | S. cerevisiae deletion strains, locus YNL250W, strain rad50, active compounds read low 0.985 | S. cerevisiae deletion strains, locus YNL271C, strain bni1, active compounds read low 0.981 | S. cerevisiae deletion strains, locus YNL298W, strain CLA4, active compounds read low 0.99 | S. cerevisiae deletion strains, locus YNL307C, strain MCK1, active compounds read low 0.993 | S. cerevisiae deletion strains, locus YNL322C, strain KRE1 (second series), active compounds read low 0.996 | S. cerevisiae deletion strains, locus YNL322C, strain KRE1, active compounds read low 1.02 | S. cerevisiae deletion strains, locus YNR049C, strain mso1, active compounds read low 1 | S. cerevisiae deletion strains, locus YNR052C, strain pop2, active compounds read low 0.989 | S. cerevisiae deletion strains, locus YOL006C, strain TOP1, active compounds read low 1.02 | S. cerevisiae deletion strains, locus YOL012C, strain htz1 0.782 | S. cerevisiae deletion strains, locus YOL147C, strain pex11, active compounds read low 0.991 | S. cerevisiae deletion strains, locus YOR001W, strain rrp6, active compounds read low 0.99 | S. cerevisiae deletion strains, locus YOR061W, strain CKA2, active compounds read low 1.02 | S. cerevisiae deletion strains, locus YOR069W, strain VPS5, active compounds read low 1.01 | S. cerevisiae deletion strains, locus YOR070C, strain gyp1, active compounds read low 0.999 | S. cerevisiae deletion strains, locus YOR080W, strain dia2, active compounds read low 1.01 | S. cerevisiae deletion strains, locus YOR083W, strain WHI5 (second series), active compounds read low 0.985 | S. cerevisiae deletion strains, locus YOR083W, strain WHI5, active compounds read low 0.983 | S. cerevisiae deletion strains, locus YOR106W, strain vam3, active compounds read low 0.986 | S. cerevisiae deletion strains, locus YOR136W, strain idh2, active compounds read low 0.992 | S. cerevisiae deletion strains, locus YOR144C, strain elg1, active compounds read low 0.99 | S. cerevisiae deletion strains, locus YOR184W, strain ser1, active compounds read low 0.98 | S. cerevisiae deletion strains, locus YOR231W, strain MKK1, active compounds read low 0.973 | S. cerevisiae deletion strains, locus YOR265W, strain rbl2, active compounds read low 1 | S. cerevisiae deletion strains, locus YOR270C, strain vph1, active compounds read low 0.993 | S. cerevisiae deletion strains, locus YOR290C, strain snf2, active compounds read low 0.928 | S. cerevisiae deletion strains, locus YOR316C, strain cot1, active compounds read low 0.989 | S. cerevisiae deletion strains, locus YPL051W, strain arl3, active compounds read low 0.988 | S. cerevisiae deletion strains, locus YPL055C, strain LGE1, active compounds read low 1.04 | S. cerevisiae deletion strains, locus YPL078C, strain atp4, active compounds read low 0.983 | S. cerevisiae deletion strains, locus YPL106C, strain sse1, active compounds read low 0.989 | S. cerevisiae deletion strains, locus YPL240C, strain hsp82, active compounds read low 1.01 | S. cerevisiae deletion strains, locus YPL241C, strain CIN2, active compounds read low 1.01 | S. cerevisiae deletion strains, locus YPL256C, strain CLN2, active compounds read low 0.99 | S. cerevisiae deletion strains, locus YPR119W, strain clb2, active compounds read low 0.988 | S. cerevisiae deletion strains, locus YPR141C, strain kar3, active compounds read low 0.975 | S. cerevisiae deletion strains, locus YPR163C, strain tif3, active compounds read low 0.984 | S. cerevisiae deletion strains, locus YPR167C, strain met16, active compounds read low 0.987 | S. cerevisiae deletion strains, strain wtn01, active compounds read low 0.97 | S. cerevisiae strains, strain wild type, active compounds read low 1.01
